Sampled rows, rich in hits. Any-hit rate of the full collection: about 28%.
hDAT+cocaine: changed human dopamine transporter uptake under cocaine IC80 | Q01959 | LLC-PK1 hDAT cells, [14C]-dopamine uptake with cocaine IC80; actives deviate in either direction | B-score at 10 µM | 110,000 compounds, 1.3% hits;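 active = Z score or B-score, a plate-position-corrected score, falls beyond the plate's 99.7% confidence bounds, in either direction; inactive = both scores lie inside the 99.7% bounds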
CYP2C9 inhib: human CYP2C9 inhibition | CYP2C9 Supersomes, luciferin-H conversion, luminescence | inhibition, % at 5 µM | 96,000 compounds, 20% hits | AID 777;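 active = blocking of liver enzyme CYP2C9 beyond about 50% at 5 µM, limit read from the data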
CYP2C19 inhib: inhibitors of human CYP2C19 | CYP2C19 Supersomes, luciferin-H EGE luminescence, 30 min | P33261 | AID 778 | inhibition, % at 5 µM | 96,000 compounds, 21% hits;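 active = CYP2C19 inhibition above a set limit at 5 µM in the primary screen, cut at about 50% in these data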
Target sequence (P33261 whole entry, looked up): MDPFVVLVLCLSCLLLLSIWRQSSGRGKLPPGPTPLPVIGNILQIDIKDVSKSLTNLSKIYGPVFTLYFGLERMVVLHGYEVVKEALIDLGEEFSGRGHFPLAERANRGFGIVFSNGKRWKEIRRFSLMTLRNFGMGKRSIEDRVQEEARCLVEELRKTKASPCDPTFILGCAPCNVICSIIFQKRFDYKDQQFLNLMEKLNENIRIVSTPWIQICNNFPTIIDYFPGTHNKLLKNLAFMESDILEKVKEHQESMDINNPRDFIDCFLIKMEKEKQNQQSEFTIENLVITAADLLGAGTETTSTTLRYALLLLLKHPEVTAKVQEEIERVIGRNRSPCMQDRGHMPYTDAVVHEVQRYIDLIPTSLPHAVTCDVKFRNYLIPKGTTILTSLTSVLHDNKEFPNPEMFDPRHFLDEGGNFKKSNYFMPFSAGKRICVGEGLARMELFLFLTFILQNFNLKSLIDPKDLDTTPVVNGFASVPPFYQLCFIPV
CYP2C9 act: increases human cytochrome P450 2C9 activity. P11712. 96,000 compounds, 1.4% hits. AID 1024. activation factor at 5 µM. recombinant CYP2C9, luciferin-H conversion, luminescence; stronger effect = higher value; factor 1 = untreated enzyme, 0 = blocked;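 active = activation factor of 2 or more for CYP2C9 at a 5 µM dose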
D1 mod: allosteric modulators of human D1 dopamine receptor; P21728; HEK293 D1, CRE-luciferase, dopamine EC30 potentiation; actives deviate in either direction; B-score at 10 µM; 58,000 compounds, 5.9% hits;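 active = luminescence count or its row- and column-corrected plate score outside the 99.7% band of the plate's sample wells, on either side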
CYP2C19 activ: increases human CYP2C19 enzyme activity. activation factor at 5 µM. 96,000 tested, under 10 active. recombinant CYP2C19, luciferin-H EGE luminescence; stronger effect = higher value; 0 = fully inhibited enzyme, 1 = untreated enzyme. P33261;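 active = activation factor of at least 2 at 5 µM in the primary screen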
Large screens that a line does not name were inactive.

Cc1cc(NC(=O)c2ccccc2)ncc1NC(=O)c1ccco1	CYP2C9 inhib 56.3, CYP2C19 inhib 94.6
Cc1cccc(NC(=O)CCc2ccc(S(=O)(=O)NC3CCCCC3)cc2)c1	CYP2C9 inhib 59.5 (no result: D1 mod)
CCCCCCN(C(=O)CCCCCN1C(=O)NC(c2ccccc2)C(C(=O)OCc2ccccc2)=C1C)C(C(=O)NCCCC)c1ccc(OCC(=O)OC)c(C(=O)OC)c1 (stereo unspecified)	none (no result: CYP2C9 inhib, CYP2C19 inhib, CYP2C9 act, D1 mod, CYP2C19 activ)
Cc1onc(-c2ccccc2Cl)c1C(=O)Nc1ccc(CN2CCCC2)cc1	none
COc1ccc(C2C(C#N)=C(C)NC3=C2C(=O)CC(C)(C)C3)cc1 (stereo unspecified)	CYP2C9 inhib 65.6 (no result: D1 mod)
CC(=O)N1CCN(C(=O)CCc2c[nH]c3ccccc23)CC1	none
O=C(C[n+]1ccc(C(=O)N/N=C/c2ccc(Br)cc2)cc1)c1ccccc1	CYP2C19 inhib 74 (no result: D1 mod)
CC(C)Oc1ccc(C(CC(=O)O)NC(=O)c2cccs2)cc1 (stereo unspecified)	CYP2C9 inhib 55 (no result: D1 mod)
O=C(OCC(=O)N1CCN(c2ccccc2)CC1)c1ccccn1	none
Cc1ccccc1OCC(=O)Nc1sc(C(=O)Nc2cccc(C)c2C)c(C)c1C#N	none (no result: D1 mod)
COc1cc(-c2nc(S(=O)(=O)c3ccc(Cl)cc3)c(N3CCOCC3)o2)cc(OC)c1OC	CYP2C9 inhib 62
CC(C)NC(=O)/C(=C\c1cccc([N+](=O)[O-])c1)NC(=O)c1ccccc1	none (no result: D1 mod)
CC1CCCC(C)N1CC(C)(C)NS(=O)(=O)c1ccc(Cl)cc1 (stereo unspecified)	CYP2C19 inhib 84 (no result: D1 mod)
CCOC(=O)Cn1nc(C)n(-c2ccccc2)c1=O	none (no result: D1 mod)
CCOC(=O)N1CCN(C(=O)c2ccc(C)c(S(=O)(=O)Nc3ccccc3)c2)CC1	none
Nc1nnc(SCCOc2ccc(Br)cc2)s1	CYP2C19 inhib 82.2 (no result: D1 mod)
Cc1[nH]c2ccccc2c1C(=O)CN1CCN(C/C=C/c2ccccc2)CC1	none (no result: D1 mod)
Nc1cccc2c1C(=O)N(C(=O)c1ccc(Cl)c(S(=O)(=O)N3CCCCCC3)c1)C2=O	none (no result: D1 mod)
Cn1cccc1Cc1nnc(SCC(=O)Nc2ccc(F)cc2)n1CCc1ccccc1	none
COc1ccc(-c2[nH]c(-c3ccc(C)cc3)nc2SCC(=O)NCc2ccco2)cc1OC	CYP2C19 inhib 64 (no result: D1 mod)
CCNCC(O)COCC(O)CNCC (stereo unspecified)	none
CCc1cc2ccccc2nc1SCC(=O)N1CCN(C(=O)c2ccco2)CC1	CYP2C9 inhib 80, CYP2C19 inhib 83
Cc1ccc(N(CC(=O)NCc2ccco2)C(=O)CCC(=O)Nc2ccccn2)cc1C	CYP2C19 inhib 96.4
CCOc1ccc2nc(NC(=O)Nc3cccs3)sc2c1	D1 mod -3.8 (no result: CYP2C9 inhib, CYP2C19 inhib, CYP2C9 act, CYP2C19 activ)
Cc1nc2ccccc2nc1OCC(=O)N1CCN(c2ccccc2)CC1	none
CCOC(=O)c1cc2sc(C)cc2n1C(C)C(=O)OCC (stereo unspecified)	CYP2C9 inhib 54, CYP2C19 inhib 95
CCCCNC(=O)C1COc2ccccc2O1 (stereo unspecified)	CYP2C19 inhib 56 (no result: D1 mod)
Cc1ccc(N2C(=O)NC3(CCCCC3)C2=O)cc1	none
Cc1nnc(SCC(=O)Nc2sc3c(c2C#N)CCCC3)[nH]c1=O	CYP2C9 inhib 79.4
O=C(CCCn1c(SCC(=O)NCC2CCCO2)nc2ccccc2c1=O)NCc1ccccc1 (stereo unspecified)	CYP2C9 inhib 55.9 (no result: D1 mod)
O=[n+]1c2c(n([O-])c3cc(Cl)ccc31)CCCC2	hDAT+cocaine 0.97 (no result: D1 mod)
CC(C)C(NC(=O)C1CCCCC1)C(=O)Nc1ccncc1 (stereo unspecified)	CYP2C9 inhib 92, CYP2C19 inhib 96
Cc1ccc(N2C(=O)CC(n3ccnc3)C2=O)cc1C (stereo unspecified)	CYP2C19 inhib 58 (no result: D1 mod)
COc1ccc(-c2nc3ccccc3c(=O)n2CCCN2CCOCC2)cc1	CYP2C19 inhib 90
Cn1c(=O)c(C(=O)Nc2ncccc2O)c(O)c2ccccc21	hDAT+cocaine 2.2
COCCn1c(CN2CCN(c3ccccc3F)CC2)nc2c1c(=O)n(C)c(=O)n2C	none (no result: hDAT+cocaine, CYP2C9 inhib, CYP2C19 inhib, CYP2C9 act, CYP2C19 activ)
CNC(=O)CSc1nnc(-c2cc(C)cc(C)c2)o1	D1 mod -3.23
CCOC(=O)c1cnc2nc[nH]n2c1=O	none (no result: hDAT+cocaine, CYP2C9 inhib, CYP2C19 inhib, CYP2C9 act, CYP2C19 activ)
COc1cc(NC(=O)Cc2ccccc2OC)cc(OC)c1	CYP2C19 inhib 51 (no result: hDAT+cocaine)
COc1ccc(S(=O)(=O)CCC(=O)NCCc2ccc(Cl)cc2)cc1	CYP2C9 inhib 71, CYP2C19 inhib 71 (no result: D1 mod)
Cc1cc(C)c(C(=O)COc2cccnc2[N+](=O)[O-])cc1C	CYP2C19 inhib 63.1 (no result: D1 mod)
CCOC(=O)C(NCc1ccc2c(c1)OCO2)(NC(=O)c1ccccc1)C(F)(F)F (stereo unspecified)	CYP2C9 inhib 74.1, CYP2C19 inhib 96.2 (no result: D1 mod)
COc1cc(NC(=S)Nc2ccc(S(=O)(=O)N3CCOCC3)cc2)cc(OC)c1OC	none (no result: D1 mod)
CCOC(=O)CNC(=O)CSc1nnc(-c2ccccc2OC)n1CC	none (no result: D1 mod)
CN(CC(=O)N1CC=C(c2ccccc2)CC1)S(=O)(=O)c1cnc[nH]1	CYP2C9 inhib 99, CYP2C19 inhib 95
COC(=O)c1ccc(CSc2nnnn2Cc2ccccc2)cc1	CYP2C9 inhib 78
O=C1C(C2=C(O)c3ccccc3C2=O)=Nc2ccccc21	CYP2C9 inhib 53
Cc1ccc(S(=O)(=O)C(C#N)c2nc3ccccc3nc2N2CCCCC2)cc1 (stereo unspecified)	none (no result: hDAT+cocaine)
Cn1c(/C=C/c2ccc([N+](=O)[O-])o2)nc2ccccc2c1=O	none (no result: CYP2C19 inhib, D1 mod, CYP2C19 activ)
CCOC(=O)c1c(NC(=O)CSc2nnnn2C)sc(C)c1C	none
Cc1noc(NS(=O)(=O)c2ccc(N/C=C/C(=O)c3ccncc3)cc2)c1C	CYP2C9 inhib 50.9 (no result: hDAT+cocaine, D1 mod)
CCOC(=O)C1=C(C)Nc2nc(=S)[nH]n2C1c1ccc(Cl)cc1 (stereo unspecified)	none (no result: D1 mod)
COc1cc(/C=N/n2cnnc2)ccc1OCCOc1ccccc1	CYP2C9 inhib 58.2, CYP2C19 inhib 81.9
O=C1NC(=Nc2cccc(Cl)c2)SC1Cc1cccc(Cl)c1Cl (stereo unspecified)	none (no result: D1 mod)
Cc1ccc(N)cc1CN1CCCC1=O	hDAT+cocaine -1.9
O=C1CC(C(=O)N(c2ccc(F)cc2)C(C(=O)NC2CCCC2)c2ccccn2)CS1 (stereo unspecified)	none
Cc1cccc(Nc2nc(-c3ccccn3)cs2)n1	CYP2C9 inhib 52, CYP2C19 inhib 58
NC(=O)c1ccccc1NC(=O)/C=C/C(=O)O	none (no result: D1 mod)
Cc1[nH]c2ccccc2c1C(=O)CSc1nc2cc(S(=O)(=O)N3CCCCC3)ccc2o1	CYP2C9 inhib 90, CYP2C19 inhib 60
COc1cccc(NC(=O)CSc2nnc(-c3ccc(C)cc3)o2)c1	none
COC(=O)CN(c1cccc(OC)c1)S(C)(=O)=O	none
CCOC(=O)CCSc1nc(-c2ccccc2)cc(C(F)(F)F)n1	none (no result: CYP2C9 inhib, CYP2C19 inhib, CYP2C9 act, D1 mod, CYP2C19 activ)
CCOc1ccc(Oc2ccc(-c3nnc(-c4ccccc4)o3)cc2[N+](=O)[O-])cc1	none (no result: D1 mod)
